This is a sample that favours compounds with a hit; in the whole collection about 2.1% have one here.
FUS yeast rescue = suppressors of FUS proteinopathy in yeast; Potency, µM (doses to about 76.6 µM), actives largely listed as activators; S. cerevisiae FUS-expressing, growth rescue, OD600, 24 h; AID 1347120; 390,000 compounds, 0.24% hits;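 note: plate controls were DMSO vehicle for no effect and reference control for full effect; nearly all actives have a fitted effect of over 55% in size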
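FUS-expressing yeast, raffinose-pregrown, induced in 2% galactose minimal medium at OD 0.005; compounds in a dilution series, 24hr at 30C. Growth restoration read as absorbance at 600 nm. CP55940 positive control, DMSO negative.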
TDP43 rescue = TDP-43 toxicity inhibition in yeast | TDP-43 expressing yeast growth rescue, BacTiter-Glo, 24 h | Potency, µM (highest dose often 46.1 µM), without a hit: top-dose growth rescue (activation), most hits filed as activators | 410,000 compounds, 1.8% hits; note: % of control where 0% means no effect; nearly all actives have a fitted effect of over 50% in size
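Readout is BacTiter-Glo luminescence of cell growth, so inhibitors register as activators. TDP-43-expressing yeast at OD600=0.02 in galactose medium, after raffinose pregrowth to mid-log, were incubated with compound for 24 hr at 30 deg C.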
Abeta yeast res = A-beta toxicity reversal in yeast; yeast expressing A-beta42, growth rescue, OD600, 48 h; response scale: 0% DMSO, 100% iron-clioquinol control; Potency, µM (doses to about 46.1 µM), usual class: activators; 410,000 compounds, 0.063% hits; note: nearly all actives have a fitted effect of over 55% in size
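Growth rescue measured by 600 nm absorbance after 48 h yeast culture at 30 C with compound. Values normalized between DMSO and an equimolar ferric chloride plus clioquinol control.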
aSyn yeast inh = alpha-synuclein toxicity inhibition in yeast. Yeast expressing alpha-synuclein, growth rescue, BacTiter-Glo, 24 h. Potency, µM (doses to about 46.1 µM), for the others: at the top dose growth rescue (activation), actives largely listed as activators. 370,000 compounds, 0.14% hits. AID 652106; note: % of control where 0% means no effect; nearly all actives have a fitted effect of over 65% in size
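Galactose-induced alpha-syn yeast (OD600=0.02, raffinose-pregrown) + pinned cpd, 24 hr, 30 deg C; growth by BacTiter-Glo luminescence. Growth restoration scores as activation.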
Starred values were filed as active, the others as inactive; i = inactive; ? = inconclusive; . = no result given; ! = not active in a repeat; [ ] = another dose, or the depositor's remark. Calls come from the whole dose curve; as a rule, active = well fitted curve in the direction sought with a large enough effect; inconclusive = small, poorly fitted or top-dose-only effect, or another doubt; inactive = no such curve, though single readings can be large; an effect the other way counts as inactive or inconclusive. Potency is the fitted concentration of half-maximal effect.

SMILES | FUS yeast rescue | TDP43 rescue | Abeta yeast res | aSyn yeast inh
CCN(CC)c1ccc(NS(=O)(=O)c2ccc(-c3coc(C)n3)cc2)c(C)c1 | i | 8% | i | ?
CCOc1ccccc1-n1ccnc(NCc2ccc(F)cc2)c1=O | i | 28% | i | .
COc1cccc(-n2c(-c3ccco3)nc3c(cnn3-c3ccccc3C)c2=O)c1 | i | -15% | i | .
CCc1ccccc1N1CSC2=C(C#N)C(c3cc(OC)c(OC)cc3OC)CC(=O)N2C1 (stereo not given) | ? | 0.032µM* | i | -6%
O=C1CSC(c2ccccc2F)N1c1cc(Cl)ccc1O (stereo not given) | i | 20% | i | 15%
CCc1ccc(CNCc2c(C(=O)O)n(Cc3cccc(F)c3)c3cc(OC)ccc23)cc1 | i | 4% | i | .
COc1ccc(Nc2cnn(-c3nc4ccccc4s3)c(=O)c2Cl)cc1 | . | 8.9µM* | i | 0%
Cc1nc2ccc(NC(=O)c3cc(Cl)ccc3F)cc2c(=O)[nH]1 | i | . | . | .
COc1cccc(C2c3[nH]c4ccccc4c3C[C@H]3C(=O)N(c4ccccc4C(=O)N4CCC(C(=O)O)CC4)C(=O)N23)c1 (stereo not given in full) | 28µM* | 16% | i | 3%
O=C(Nc1nc(-c2ccc(Cl)cc2Cl)cs1)C1CCCO1 (stereo not given) | i | 13µM* | i | -7%
CCN(CCN(C)Cl)/[N+]([O-])=N/Oc1ccc([N+](=O)[O-])cc1[N+](=O)[O-] | . | . | . | -25%
COc1ccc(-c2csc(C(C)(O)c3ccc(OC)cc3)n2)cc1 (stereo not given) | i | 0% | ? | 6.3µM*
O=C(NCC(c1ccco1)S(=O)(=O)c1cccs1)c1ccc(C(F)(F)F)cc1 (stereo not given) | i | 0%[9.22 µM] | i | .
Cc1cccc2sc(N(Cc3cccnc3)C(=O)c3cccs3)nc12 | i | 32µM* | i | .
O=C(C[n+]1ccccc1)c1ccc(I)cc1 | . | . | . | -1%
COc1ccc(-n2nnnc2SCC(=O)NCCc2ccccc2)cc1OC | i | -14% | i | -1%
S=C1NCN(Cc2cccnc2)CN1Cc1ccccc1 | i | 8% | i | 2%
COC(=O)[C@]12C[C@H](CC(=O)NCc3cccc(C(F)(F)F)c3)C(=O)N(Cc3ccc(Cl)cc3Cl)C1=C[C@H](C(C)(C)C)O[C@@H]2C | 13µM* | . | . | .
CCc1nc2c(OCc3ccc(Cl)cc3Cl)cccn2c1N(C)C(=O)c1ccccc1F | ? | 18µM* | i | 0%
Cc1ccc(-c2c(C(=O)NCCc3ccc(Cl)cc3)oc(=O)c3ccccc23)cc1 | 16µM* | -9% | i | .
CCCOc1cc(N(CC)CC)ccc1/C=C(/C#N)c1nc2ccc(C)cc2[nH]1 | . | ? | i | -30%
COc1ccc(NC(=O)NCc2cccn2C)c(OC)c1 | 28µM* | -3% | i | -2%
CC[n+]1c(/C=C/C=C2/N(C)c3ccccc3C2(C)C)sc2ccccc21 | . | . | . | -82%
CC(=O)Oc1oc(-c2ccccc2)nc1C=Nc1ccccc1 | . | -86% | i | -11%
Cc1cc(SCC(=O)N/N=C/c2ccc(O)c(O)c2O)c(C)cc1Br | . | 5% | i | 16µM*
SMILES | FUS yeast rescue | TDP43 rescue | Abeta yeast res | aSyn yeast inh
COc1cc(OC)c(C(=O)C=Cc2ccc(OC)c(OC)c2)c(OC)c1 | i | -10% | i | 12%
O=C(/C=C/c1cn(-c2ccccc2)nc1-c1cccc(Cl)c1)N1CCN(c2ccccn2)CC1 | ? | 14µM* | i | -10%
C[C@]12CC[C@@H]3c4ccc(O)cc4CC[C@H]3[C@@H]1CCC2=O | i | 4.5µM* | i | 4%
COc1ccccc1-c1c(C#N)c(N)nc2c1CCc1ccccc1-2 | ? | 20µM* | i | 17%
O=C(NCC(c1ccccc1)c1ccccc1)c1nn(-c2ccccc2Cl)nc1CO | i | -4% | i | .
COc1ccc(C2=CC(=O)CC(c3ccc(F)cc3)C2)cn1 (stereo not given) | i | 18µM* | i | 6%
CC1CN(c2nc3c(c(=O)n(Cc4ccc(Cl)c(Cl)c4)c(=O)n3C)n2C)CC(C)O1 (stereo not given) | ? | 25µM* | i | 10%
CCCC(=O)C1=C(c2ccc(C)cc2)N(C(=O)CCC)n2cnnc2S1 | ? | ? | i | .
CCCCN(C)C(=O)c1sc(=O)n(Cc2ccc(Cl)c(Cl)c2)c1C | i | 25µM* | i | ?
Cc1cccc(OCC(=O)Nc2ccc3c(c2)OCCO3)c1 | i | 18µM* | i | -2%
CCOc1ccc(C2c3[nH]c4ccccc4c3CCN2C(=O)Cc2cccc(OCC)c2OCC)cc1 (stereo not given) | ? | 1% | i | .
C/C(=N\OC(=O)c1ccc(F)cc1)c1sc(-c2ccccc2)nc1C | i | 4% | i[9.22 µM] | -3%
c1ccc(-c2cc3ccccc3[nH]2)cc1 | i | 11µM* | i | -16%
CCOc1ccc2c3c(c(=O)oc2c1OCC)CCCC3 | i | 22µM* | i | -2%
CC1CCC(Nc2ncnc3onc(-c4ccc(Cl)cc4)c23)CC1 (stereo not given) | i | 20µM* | i | -1%
CCOC(=O)c1cnc(NCc2ccccc2)nc1C | i | 7.1µM* | i | .
CCCNC(=O)c1noc2c1CCc1cc(OC)ccc1-2 | i | 13µM* | i | 0%
CCCCOc1ccc(C(=O)NCc2nnnn2-c2ccc(C)c(C)c2)cc1 | i | 20µM* | i | .
CC(=O)C1=CCC(c2ccc(Cl)cc2)N(S(=O)(=O)c2ccccc2)C1 (stereo not given) | i | 14µM* | i | ?
CC(C)(C)c1ccc2c(c1)OC(C(=O)N/N=C\c1ccccn1)CO2 (stereo not given) | . | ? | ? | 14µM*
Cc1ccc(OCCn2cc(C(=O)C3CCCCC3)c3ccccc32)cc1 | i | -19% | i | .
Cc1cccc(NC(=O)C(=O)NCC(c2cccnc2)N2CCc3ccccc32)c1C (stereo not given) | i | 10% | i | .
Cc1cc(C)c(NC(=O)CSc2ncc(S(=O)(=O)c3ccc(C(C)(C)C)cc3)c(=O)[nH]2)c(C)c1 | ? | -16% | i | 3%
Nc1nonc1-n1nnc(C(=O)N/N=C/c2cc(Br)ccc2O)c1CNc1ccccc1 | i | 1% | i | -4%
COc1ccc(N2CCN(S(=O)(=O)c3ccc(F)c(C(=O)Nc4ccccc4Cl)c3)CC2)cc1 | i | 15% | i | .
Cc1ccc(C)c(S(=O)(=O)c2cnc(SCC(=O)Nc3ccc(F)cc3F)[nH]c2=O)c1 | i | 2% | i | 4%
CCOc1ccc(-c2cc3nc(C4CCN(C(=O)OC(C)(C)C)CC4)c(C(=O)Nc4ccc(C)cc4C)cn3n2)cc1 | ? | 17% | i | .
O=C(O)c1cc(C(=O)O)cc(N2C(=O)CSC2=S)c1 | i | 14% | i | 7%

Screens deposited in PubChem BioAssay by National Center for Advancing Translational Sciences (NCATS).
